Experimental data from PubChem BioAssay (NCATS).
Inconclusive results are not listed. Unmarked numbers belong to inactive results. Activity calls are given as the source filed them. Calls come from the whole dose curve; as a rule, active = well fitted cell-killing curve with a large enough effect; inconclusive = small, poorly fitted or top-dose-only effect, or effect the other way; inactive = flat fitted curve, though single readings scatter.

Legend:
Test in all cases: Primary qHTS to identify gynecologic anti-cancer compounds using libraries of approved drugs and bioactive compounds (AID 1345084); note: nearly all actives have a fitted effect of over 55% in size
Tov112D = details: Gynecologic cancer cell panel viability, ATPlite luminescence, 48 h; series mostly up to 57.5 µM
Outline: (§1)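 Luminescence from the ATPlite ATP-monitoring reagent indicates viable cell number; lower signal means cytotoxicity. Cells received compound 16 h after seeding and were exposed for 48 h across five concentrations.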

Es-2 = details: Gynecologic cancer cell panel viability, ATPlite luminescence, 48 h; series mostly up to 57.5 µM
Outline: as §1

HeLa = details: Gynecologic cancer cell panel viability, ATPlite luminescence, 48 h; series mostly up to 57.5 µM
Outline: as §1

OV90 = details: Gynecologic cancer cell panel viability, ATPlite luminescence, 48 h; series mostly up to 57.5 µM
Outline: as §1

Tov-21-G = details: Gynecologic cancer cell panel viability, ATPlite luminescence, 48 h; series mostly up to 57.5 µM
Outline: as §1

Hek293T = details: Gynecologic cancer cell panel viability, ATPlite luminescence, 48 h, control line for the selectivity index; series mostly up to 57.5 µM
Outline: as §1

JEG-3 = details: Gynecologic cancer cell panel viability, ATPlite luminescence, 48 h; series mostly up to 57.5 µM
Outline: as §1

PA-1 = details: Gynecologic cancer cell panel viability, ATPlite luminescence, 48 h; series mostly up to 57.5 µM
Outline: as §1

SKOV3 = details: Gynecologic cancer cell panel viability, ATPlite luminescence, 48 h; series mostly up to 57.5 µM
Outline: as §1
% is set by controls: 0 for no effect and ±100 for the full control effect; potency is the fitted concentration of half-maximal effect.

COc1cc2ncnc(Nc3cccc(Cl)c3F)c2cc1OC(=O)N1CCN(C)C[C@H]1C
Potency (Tov112D): 22.4 µM (active)

O=C(CSc1nc2c(c(=O)n1-c1ccccc1)SCC2)Nc1ccc(-c2ccccc2)cn1
Potency (Es-2): 0.224 µM (active)
Potency (HeLa): 0.158 µM (active)
Potency (OV90): 1.26 µM (active)
Potency (Tov-21-G): 0.316 µM (active)
Potency (Tov112D): 0.158 µM (active)

C/C=C/c1ccc(O[C@@H]2O[C@H](CO)[C@@H](O)[C@H](O)[C@H]2O)c(OC)c1
Potency (OV90): inactive
Potency (Tov112D): inactive

C[C@H]1[C@H](O)O[C@@H]2O[C@@]3(C)CC[C@H]4[C@H](C)CC[C@@H]1[C@@]24OO3
Potency (HeLa): 12.6 µM (active)
Potency (Hek293T): 8.91 µM (active)
Potency (OV90): inactive
Potency (Tov-21-G): 28.2 µM (active)

Oc1ccc(CNc2ccccc2F)c2cccnc12
Potency (JEG-3): inactive
Potency (PA-1): 17.8 µM (active)

CC(O)/C=C/C1(O)C2(C)COC1(C)CC(O)C2 (stereo not given)
Potency (Es-2): inactive
Potency (PA-1): inactive

COc1cc2c(cc1OC)[C@@H]1[C@H](O)[C@@H](OC)C=C3CCN(C2)[C@H]31
Potency (HeLa): inactive
Potency (JEG-3): inactive
Potency (SKOV3): inactive

Cc1c(C(=O)N2CCOc3ccc(-c4ccc(N)nc4)cc3C2)ccc(S(C)(=O)=O)c1F
Potency (JEG-3): inactive

CC(C)C(CO)Nc1nc(Nc2cc(N)cc(Cl)c2)c2ncn(C(C)C)c2n1 (stereo not given)
Potency (HeLa): 25.1 µM (active)
Potency (PA-1): 14.1 µM (active)
Potency (SKOV3): 28.2 µM (active)
Potency (Tov-21-G): 22.4 µM (active)
Potency (Tov112D): 20 µM (active)

CNC(=O)c1cccc(-c2ccc3c(N4CCOC[C@@H]4C)nc(N4CCOC[C@@H]4C)nc3n2)c1
Potency (Hek293T): 1.41 µM (active)
Potency (JEG-3): inactive
Potency (OV90): 1.26 µM (active)
Potency (PA-1): 1.58 µM (active)
Potency (SKOV3): 1.58 µM (active)
Potency (Tov-21-G): 1.41 µM (active)

CC(=O)O[C@H]1CC(C)(C)CC2[C@@]13[C@H](O)C[C@]1(C)[C@@]2(CCC2[C@@]4(C)CC[C@H](O[C@@H]5OC[C@H](O[C@@H]6O[C@H](CO)[C@@H](O)[C@H](O)[C@H]6O[C@@H]6OC[C@@H](O)[C@H](O)[C@H]6O)[C@H](O)[C@H]5O[C@@H]5O[C@H](CO)[C@@H](O)[C@H](O)[C@H]5O)C(C)(C)C4CC[C@]21C)O[C@@H]3O (stereo not given in full)
activity change, negative = cytotoxicity (HeLa): -7.2% [at 11.6 µM]
Potency (JEG-3): 2.82 µM (active)
Potency (OV90): 3.16 µM (active)

NC(=O)Nc1cc(-c2cccc(F)c2)sc1C(=O)NC1CCCNC1 (stereo not given)
Potency (Hek293T): 0.447 µM (active)
Potency (OV90): 5.62 µM (active)

COc1cc(C2c3cc4c(c(O)c3CC(CO)C2C(=O)O)OCO4)cc(OC)c1O (stereo not given)
Potency (Es-2): 3.55 µM (active)
Potency (Hek293T): 3.98 µM (active)
Potency (PA-1): 2 µM (active)
Potency (SKOV3): 11.2 µM (active)
Potency (Tov112D): 4.47 µM (active)

C=CC(=O)Nc1cccc(Nc2nc(Nc3ccc(N4CCN(C(C)=O)CC4)cc3OC)ncc2C(F)(F)F)c1
Potency (Es-2): inactive
Potency (OV90): 15.8 µM (active)

CCc1cnn2c(NCc3ccc[n+]([O-])c3)cc(N3CCCCC3CCO)nc12 (stereo not given)
Potency (JEG-3): inactive
Potency (OV90): inactive

Cn1cc(S(=O)(=O)c2ccc(Cl)cc2)c2cccc(N3CCNCC3)c21
Potency (HeLa): inactive
Potency (Tov-21-G): 20 µM (active)
Potency (Tov112D): 28.2 µM (active)

COc1cc(-c2ncn(/C=C\C(=O)OC(C)C)n2)cc(C(F)(F)F)c1
Potency (Es-2): 0.891 µM (active)
Potency (HeLa): 15.8 µM (active)
Potency (PA-1): 0.562 µM (active)

CCN(CC)c1ccc2c(O)c(C=Nc3ccc(CC(=O)O)c(-c4c5c(nc6ccccc46)CCC(C(=O)NN)C5)c3)c(=O)oc2c1 (stereo not given)
Potency (Tov112D): inactive

CN[C@H](C(=O)N[C@H](C(=O)N(C)[C@H](/C=C(\C)C(=O)O)C(C)C)C(C)(C)C)C(C)(C)c1ccccc1
Potency (SKOV3): inactive

C=CC(=O)Nc1cccc(CN2C(=O)N(c3c(Cl)c(OC)cc(OC)c3Cl)Cc3cnc(NCCCCN(CC)CC)nc32)c1
Potency (Es-2): inactive
Potency (Hek293T): inactive
Potency (JEG-3): inactive
Potency (OV90): inactive

Cc1cc(C)c(Nc2ccnc(Nc3ccc(C#N)cc3)n2)c(C)c1
Potency (JEG-3): inactive
Potency (OV90): 10 µM (active)
Potency (PA-1): inactive
